Pf growth 48h = Primary qHTS for delayed death inhibitors of the malarial parasite plastid, 48 hour incubation | P. falciparum luciferase growth in erythrocytes, 48 h | Potency, µM (highest dose often 28.7 µM), usual class: inhibitors | 310,000 tested, 5.9% active
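Erythrocytes infected with P. falciparum carrying an integrated firefly luciferase reporter (2% hematocrit, 0.1% parasitemia final) were exposed to compounds in RPMI 1640 with 0.5% Albumax at 37 C, 5% CO2. Growth inhibition was scored as reduced luminescence.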
HCMV antiviral = qHTS Assay for inhibitors of the human cytomegalovirus (HCMV) | 410,000 tested, 4.5% active | HFF cells, HCMV-luciferase reporter, 72 h; hits give low values | activity change, negative = inhibition, % at 57.5 µM; in the data active means activity change below about -60%; inconclusive means no clear call, values can overlap the other calls; inactive means above about -39%
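Screen run at 2 compound doses on HFFs infected with reporter HCMV, MOI 1 PFU/cell. Luciferase activity from cell lysates at 72 h post infection gave inhibition relative to buffer-only and Salinomycin wells.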
MARV entry inh = qHTS for inhibitors of binding or entry into cells for Marburg Virus. Marburg virus pseudotyped entry inhibition, cell reporter. Potency, µM (doses to about 37.8 µM), usual class: inhibitors. 300,000 tested, 1.8% active; calls by dose curve; tested in HEK293 cells
LASV entry inh = qHTS for Inhibitors of binding or entry into cells for Lassa Virus | Potency, µM (doses to about 37.9 µM), most hits filed as inhibitors | Lassa virus pseudotype entry inhibition, cell reporter | 300,000 tested, 1.2% active; calls by dose curve; tested in HEK293 cells; further: nearly all actives have a fitted effect of over 50% in size
HCV inh = qHTS Assay for Inhibitors of Hepatitis C Virus (HCV); Huh7.5.1 HCVcc-Cre infection, luciferase reporter, 44 h; Potency, µM (top dose mostly 41.8 µM), most hits filed as inhibitors; 340,000 tested, 3.4% active; AID 651820, 2012
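Infectious HCVcc-Cre (~0.5 moi) was added to cells just after compound, with cells seeded 4 h earlier at 1,000 per well. Luciferase activity after 44 h culture reported infection; substrate was incubated 15 min at room temperature before reading.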
Pf growth 96h = Primary qHTS for delayed death inhibitors of the malarial parasite plastid, 96 hour incubation. Potency, µM (doses to about 28.7 µM), usual class: inhibitors. AID 504834, 2011. P. falciparum luciferase reporter growth, 96 h. 320,000 tested, 6.9% active
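Readout is luminescence from an integrated firefly luciferase in P. falciparum. Red cells, 2% hematocrit and 0.05% parasitemia final, were cultured with compound through two parasite generations (96 hours) at 37 C, 5% CO2.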
Large screens that a line does not name were inactive. In the library only some 14% were active in any assay of this set; here they are far more common. Unless noted, the call rests on the fitted dose curve; in most records, active means well fitted inhibition curve with a large enough effect; inconclusive means small, poorly fitted or top-dose-only effect, or another doubt; inactive means no such curve, though single readings can be large or run the other way.

NC(=O)CC(NC(=O)c1ccccc1)c1ccc(N2CCN(c3ccc(F)cc3)CC2)c([N+](=O)[O-])c1 (stereo not drawn)	HCMV antiviral inconclusive, HCV inh 11.2µM (no result: MARV entry inh, LASV entry inh)
C[C@H](O)C#Cc1ccc2c(c1)O[C@@H](CN(C)Cc1ccc(-c3ccccc3)cc1)[C@H](C)CN([C@@H](C)CO)S2(=O)=O	HCMV antiviral -81.8 (no result: Pf growth 48h, MARV entry inh, LASV entry inh, HCV inh, Pf growth 96h)
COc1ccc(CNC(=O)c2cc(-c3ccc(C)cc3)nc3n[nH]c(-c4ccc(Br)cc4)c23)cc1	none (no result: Pf growth 48h, MARV entry inh, HCV inh, Pf growth 96h)
CCN1C(=O)C(Cc2nc3ccccc3c(=O)n2-c2ccc(OC)cc2)c2cc(C)ccc21 (stereo not drawn)	none (no result: Pf growth 48h, HCV inh, Pf growth 96h)
CCN1CCN(CCCNC(=O)c2cc3c(=O)oc4ccc(C)cc4c3s2)CC1	HCV inh inconclusive, Pf growth 96h inconclusive (no result: MARV entry inh, LASV entry inh)
Cc1ccc(Cl)cc1NC(=O)CCc1c(C)nc2c3cccnc3nn2c1C	none (no result: Pf growth 48h, HCV inh, Pf growth 96h)
O=C(COC(=O)C1(c2ccc(F)cc2)CCCC1)NCc1ccc2c(c1)OCO2	HCMV antiviral -60, MARV entry inh inconclusive, Pf growth 96h inconclusive
Cc1[nH]c2ccccc2c1C(=O)c1c(N)[nH]c(C(=O)c2ccccc2)c1-c1ccc(Cl)cc1	none (no result: Pf growth 48h, MARV entry inh, LASV entry inh, HCV inh, Pf growth 96h)
CCCCOc1ccc(C2C(=O)N(C3CCCCC3)CC(=O)N2CCCC)cc1 (stereo not drawn)	none (no result: Pf growth 48h, MARV entry inh, HCV inh, Pf growth 96h)
COc1ccc([N+](=O)[O-])c(S(=O)(=O)c2ccccc2)n1	HCMV antiviral -97.2, MARV entry inh inconclusive, LASV entry inh 7.08µM, HCV inh inconclusive, Pf growth 96h inconclusive
O=C(NCCN1CCCC1)c1ccc2c(c1)N(Cc1ccccc1)C(=O)c1ccccc1S2(=O)=O	Pf growth 48h 8.3µM, HCV inh inconclusive (no result: MARV entry inh, LASV entry inh)
C[C@H](CO)N1C[C@H](C)[C@H](CN(C)S(=O)(=O)c2cccs2)Oc2ccc(NC(=O)Nc3ccc4c(c3)OCO4)cc2CC1=O	HCMV antiviral -69.0 (no result: Pf growth 48h, MARV entry inh, LASV entry inh, Pf growth 96h)
CCOc1ccc2oc(C(=O)N3CC(C)OC(C)C3)c(C)c2c1 (stereo not drawn)	Pf growth 48h inconclusive, LASV entry inh inconclusive, Pf growth 96h 7.4µM
COc1ccccc1Cc1c(C2CCCCC2)nc2c3ccccc3ccn12	none (no result: Pf growth 48h, MARV entry inh, LASV entry inh, HCV inh, Pf growth 96h)
COc1cc(NC(=O)COc2cccc(C)c2C)ccc1NC(=O)c1ccco1	HCV inh inconclusive, Pf growth 96h inconclusive (no result: LASV entry inh)
COc1cccc(-n2nnnc2SCC(=O)c2ccc(NC(C)=O)cc2)c1	LASV entry inh inconclusive
COc1ccc(NC(=O)c2c(C)noc2-c2snnc2C)cc1	Pf growth 48h 13.1µM, MARV entry inh 10µM, LASV entry inh inconclusive, Pf growth 96h 2.94µM
CCOc1ccc(C2CC=C(C(C)=O)CN2S(=O)(=O)c2ccc(C)cc2)cc1 (stereo not drawn)	none (no result: Pf growth 48h, MARV entry inh, LASV entry inh, HCV inh, Pf growth 96h)
CN(Cc1c(C(=O)N/N=C/c2ccccc2O)nnn1-c1nonc1N)C1CCCCC1	HCMV antiviral -98.1 (no result: Pf growth 48h, MARV entry inh, LASV entry inh, HCV inh, Pf growth 96h)
CCn1cc(C(=O)NCCN(C)C)c(=O)c2cc(F)c(N3CCN(C)CC3)cc21	Pf growth 48h inconclusive, MARV entry inh 11µM, Pf growth 96h inconclusive
CCOc1ccc2oc(C(=O)O)c(C)c2c1	none
c1ccc(-c2cc(-c3nc4ccccc4[nH]3)c3ccccc3n2)cc1	Pf growth 48h inconclusive, HCMV antiviral -94, MARV entry inh inconclusive, LASV entry inh inconclusive, HCV inh inconclusive, Pf growth 96h inconclusive
C[C@@H]1CN([C@H](C)CO)C(=O)CCCn2nncc2CO[C@H]1CN(C)Cc1ccc2c(c1)OCCO2	none (no result: Pf growth 48h, MARV entry inh, LASV entry inh, HCV inh, Pf growth 96h)
O=C1c2ccccc2C(=O)N1CCCOc1ccccc1	MARV entry inh inconclusive (no result: Pf growth 96h)
Cc1nnc2c(N3CCN(c4ccccc4F)CC3)nc3ccc(C(=O)c4ccccc4)cc3n12	HCMV antiviral inconclusive (no result: Pf growth 48h, MARV entry inh, HCV inh, Pf growth 96h)
COc1ccc(-c2cc(C(=O)Nc3ccc(C)cc3)no2)cc1	none
Cc1cc(C)c(NC(=O)Cn2c(=O)oc3cc(S(=O)(=O)N4CCCCCC4)ccc32)c(C)c1	HCMV antiviral -70 (no result: Pf growth 48h, HCV inh, Pf growth 96h)
CCCN1CCN(C(=O)c2cc(COc3ccc(F)cc3F)on2)CC1	LASV entry inh inconclusive (no result: HCV inh)
COc1ccccc1C(=O)Nc1cccc(C(=O)OCc2cc(=O)n3nc(C4CC4)sc3n2)c1	LASV entry inh inconclusive (no result: Pf growth 48h, MARV entry inh, HCV inh, Pf growth 96h)
Cc1cccc(C(=O)NCCc2nc3ccccc3n2Cc2ccc(Cl)cc2)c1	MARV entry inh inconclusive (no result: Pf growth 48h, HCV inh, Pf growth 96h)
Cc1cc(OCCCCCNCCO)cc(C)c1Cl	HCMV antiviral inconclusive, MARV entry inh inconclusive, HCV inh 13µM, Pf growth 96h 13µM (no result: Pf growth 48h)
COc1cc(/C=C/C(O)=C/C(=O)/C=C/c2ccc(O)cc2)ccc1O	Pf growth 48h 12µM, HCV inh inconclusive, Pf growth 96h inconclusive (no result: MARV entry inh, LASV entry inh)
CCC(C)C(NC(=O)C(CC(C)C)NC(=O)C(CO)NC(=O)C1CCC(=O)N1)C(=O)OC (stereo not drawn)	LASV entry inh inconclusive
CCCn1c(N)c(C(=O)CSc2nnc(Cc3cccs3)n2C2CC2)c(=O)n(C)c1=O	Pf growth 48h 4.65µM, HCMV antiviral inconclusive, HCV inh inconclusive, Pf growth 96h 4.15µM (no result: MARV entry inh, LASV entry inh)
CCCCNc1ccc(C(CC(N)=O)NC(=O)Cc2cccc3ccccc23)cc1[N+](=O)[O-] (stereo not drawn)	none (no result: MARV entry inh, LASV entry inh)
CCSC1=C(C#N)C(c2cccc(Br)c2)CC(=O)N1 (stereo not drawn)	Pf growth 48h 6.6µM
O=C(Cc1n[nH]c(=O)[nH]c1=O)N/N=C/c1ccccc1O	Pf growth 48h 1.5µM
COc1ccc(Cl)cc1NC(=O)Cn1c(=O)c(-c2ccccc2NC(C)=O)nc2ccccc21	none (no result: Pf growth 48h, HCV inh, Pf growth 96h)
COc1ccc2nc(NCc3ccccc3)[nH]c2c1	Pf growth 48h inconclusive, LASV entry inh inconclusive, HCV inh inconclusive (no result: Pf growth 96h)
CCn1c(=O)n(CC)c2cc(N3CCCC3)c(NC(=O)c3cc(Br)ccc3OC)cc21	Pf growth 48h 9.28µM, HCMV antiviral -69.8, HCV inh inconclusive, Pf growth 96h inconclusive (no result: MARV entry inh, LASV entry inh)
Cc1ccc(Nc2nc(N)c([N+](=O)[O-])c(N3CCOCC3)n2)cc1	Pf growth 96h inconclusive

High-throughput results from PubChem BioAssay.
